Data reported in ChEMBL document CHEMBL3988442, “University of Dundee, Small-Polar-MMV Screening Library” (2021).
For some assays here: Entries with a potency or affinity are not part of this list.

What was measured:
Design in all cases: scale not given: direction of the effect not stated beside the values
[1] = molecular target: Protein translocase subunit SecA (Escherichia coli (strain K12)) (UniProt P10408); experiment: Assay to Identify E. coli SecA ATPase Inhibitors; type: functional; details: 30 µM
[2] = molecular target: T1, Ubiquitin-activating enzyme e1, putative (Leishmania donovani (strain BPK282A1)) (UniProt E9BSI1); experiment: Leishmania donovani Ubiquitin Activating Enzyme (LdE1); type: functional; details: 30 µM
T1 sequence (whole entry): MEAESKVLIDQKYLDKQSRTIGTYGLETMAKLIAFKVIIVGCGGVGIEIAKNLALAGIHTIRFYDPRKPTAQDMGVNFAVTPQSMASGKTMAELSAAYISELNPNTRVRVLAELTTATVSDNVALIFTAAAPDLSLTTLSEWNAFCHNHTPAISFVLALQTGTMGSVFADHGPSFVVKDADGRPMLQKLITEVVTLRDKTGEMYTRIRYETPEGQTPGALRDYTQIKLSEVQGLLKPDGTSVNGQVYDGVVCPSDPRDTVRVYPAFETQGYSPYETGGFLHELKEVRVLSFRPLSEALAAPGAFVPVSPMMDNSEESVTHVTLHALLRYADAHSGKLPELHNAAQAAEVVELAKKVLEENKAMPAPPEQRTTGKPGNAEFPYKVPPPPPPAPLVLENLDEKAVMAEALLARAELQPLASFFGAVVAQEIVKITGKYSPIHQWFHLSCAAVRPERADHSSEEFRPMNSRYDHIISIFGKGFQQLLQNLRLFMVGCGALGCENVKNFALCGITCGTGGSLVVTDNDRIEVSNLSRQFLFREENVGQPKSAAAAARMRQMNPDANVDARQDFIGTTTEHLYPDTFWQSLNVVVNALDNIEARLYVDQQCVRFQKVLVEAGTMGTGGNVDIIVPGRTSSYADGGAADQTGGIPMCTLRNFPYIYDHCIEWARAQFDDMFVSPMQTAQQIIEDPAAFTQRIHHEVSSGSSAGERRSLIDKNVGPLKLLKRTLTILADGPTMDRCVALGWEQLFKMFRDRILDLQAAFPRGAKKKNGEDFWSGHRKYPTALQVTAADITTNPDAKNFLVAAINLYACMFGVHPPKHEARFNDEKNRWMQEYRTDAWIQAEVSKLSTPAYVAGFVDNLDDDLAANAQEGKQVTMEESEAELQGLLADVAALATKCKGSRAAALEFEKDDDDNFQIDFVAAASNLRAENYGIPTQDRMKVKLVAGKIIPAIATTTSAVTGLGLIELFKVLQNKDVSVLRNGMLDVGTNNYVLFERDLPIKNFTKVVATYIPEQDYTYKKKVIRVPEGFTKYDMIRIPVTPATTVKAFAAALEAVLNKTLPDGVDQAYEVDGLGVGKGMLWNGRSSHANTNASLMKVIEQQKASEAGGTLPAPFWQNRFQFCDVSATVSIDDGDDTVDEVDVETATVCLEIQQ

[3] = molecular target: AMP-activated protein kinase, AMPK (Homo sapiens) (UniProt P54646+O43741+P54619+Q9UGJ0+Q9Y478+Q13131+Q9UGI9); experiment: AMP-dependent Kinase enzyme assay. An in vitro enzyme assay that detects ADP turnover that is directly proportional to AMPK activity. This uses naive AMPK that is activated during the assay with MK-8722; type: functional; details: 30 µM
[4] = molecular target: Sialic acid-binding Ig-like lectin 9 (Homo sapiens) (UniProt Q9Y336); experiment: Hs-Siglec9 ALPHAscreen SOP 20170721; details: 10 µM
Trypanosoma cruzi = experiment: Trypanosoma cruzi phosphomannomutase and mannose-1-phosphate guanylyltransferase assay; type: functional; details: 10 µM
[5] = molecular target: T2, Arginase-2, mitochondrial (Homo sapiens) (UniProt P78540); experiment: in vitro enzyme assay to detect the production of urea directly proportional to the activity of Arginase II; type: functional; details: 33.3 µM; also: in the data most compounds retested in dose-response had high values
T2 sequence (whole entry): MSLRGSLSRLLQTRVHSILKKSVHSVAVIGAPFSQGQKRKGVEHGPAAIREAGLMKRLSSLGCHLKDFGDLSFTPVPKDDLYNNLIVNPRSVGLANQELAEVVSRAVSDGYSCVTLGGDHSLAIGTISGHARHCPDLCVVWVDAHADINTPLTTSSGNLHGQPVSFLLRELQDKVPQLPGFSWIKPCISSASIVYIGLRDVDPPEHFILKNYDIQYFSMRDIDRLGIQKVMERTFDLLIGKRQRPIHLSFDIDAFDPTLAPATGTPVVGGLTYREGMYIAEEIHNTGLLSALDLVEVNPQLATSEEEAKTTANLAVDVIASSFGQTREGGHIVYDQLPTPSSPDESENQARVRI

[6] = molecular target: T3, Proteasome subunit beta (Trypanosoma cruzi) (UniProt O96673); experiment: Trypanosoma cruzi proteasome chymotrypsin-like activity (TcProtChymo) assay.; also: in the data most compounds retested in dose-response had high values; type: functional; details: 9.37 µM
T3 sequence (whole entry): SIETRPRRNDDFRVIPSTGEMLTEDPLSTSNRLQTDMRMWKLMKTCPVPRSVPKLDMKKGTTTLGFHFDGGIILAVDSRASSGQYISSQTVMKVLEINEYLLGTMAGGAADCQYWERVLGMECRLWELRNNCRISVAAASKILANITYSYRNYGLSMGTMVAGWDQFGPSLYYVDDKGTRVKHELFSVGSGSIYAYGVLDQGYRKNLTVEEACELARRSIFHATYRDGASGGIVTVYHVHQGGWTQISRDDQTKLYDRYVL

Homo sapiens = species: Homo sapiens; experiment: To identify inhibition of the IFN signalling (Jak-Stat) pathway via expression of an eGFP reporter gene under the control of an IFN-stimulated response element (ISRE) containing MxA promoter.; type: functional; details: 30 µM
[7] = molecular target: T4, Tyrosyl-tRNA synthetase, putative (Trypanosoma cruzi (strain CL Brener)) (UniProt Q4DSP6); experiment: Trypanosoma cruzi tyrosyl tRNA synthetase (TcYRS) _High Tyrosine SOP; type: functional; details: 30 µM; also: in the data most compounds retested in dose-response had high values
T4 sequence (whole entry): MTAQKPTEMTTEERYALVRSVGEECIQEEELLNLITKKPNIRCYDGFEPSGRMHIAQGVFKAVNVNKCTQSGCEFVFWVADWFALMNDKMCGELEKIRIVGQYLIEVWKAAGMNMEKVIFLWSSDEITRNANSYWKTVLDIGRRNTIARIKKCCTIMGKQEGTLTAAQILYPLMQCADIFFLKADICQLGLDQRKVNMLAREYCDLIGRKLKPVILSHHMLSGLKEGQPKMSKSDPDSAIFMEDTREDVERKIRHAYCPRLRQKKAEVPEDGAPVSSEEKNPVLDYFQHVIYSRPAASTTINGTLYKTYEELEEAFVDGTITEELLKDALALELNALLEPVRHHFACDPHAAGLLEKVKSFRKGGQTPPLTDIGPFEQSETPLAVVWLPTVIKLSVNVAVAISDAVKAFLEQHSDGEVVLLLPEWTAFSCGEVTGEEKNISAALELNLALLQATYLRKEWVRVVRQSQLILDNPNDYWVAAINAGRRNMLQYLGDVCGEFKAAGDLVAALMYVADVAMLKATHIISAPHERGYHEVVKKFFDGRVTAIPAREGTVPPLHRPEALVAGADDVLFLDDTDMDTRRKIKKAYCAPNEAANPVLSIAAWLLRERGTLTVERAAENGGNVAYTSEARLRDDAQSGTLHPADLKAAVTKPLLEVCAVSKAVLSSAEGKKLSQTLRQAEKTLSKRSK

[8] = molecular target: T4, Tyrosyl-tRNA synthetase, putative (Trypanosoma cruzi (strain CL Brener)); experiment: Trypanosoma cruzi tyrosyl tRNA synthetase (TcYRS) SOP; type: functional; details: 30 µM
[9] = molecular target: Chromo domain-containing protein 1 (Saccharomyces cerevisiae (strain ATCC 204508 / S288c) (Baker's yeast)) (UniProt P32657); experiment: ScCHD-1 Enzyme Inhibition Assay; type: functional; details: 30 µM; also: in the data most compounds retested in dose-response had high values
Chain of Chromo domain-containing protein 1 (Saccharomyces cerevisiae (strain ATCC 204508 / S288c) (Baker's yeast)) (P32657 whole entry, the tested form may be a part): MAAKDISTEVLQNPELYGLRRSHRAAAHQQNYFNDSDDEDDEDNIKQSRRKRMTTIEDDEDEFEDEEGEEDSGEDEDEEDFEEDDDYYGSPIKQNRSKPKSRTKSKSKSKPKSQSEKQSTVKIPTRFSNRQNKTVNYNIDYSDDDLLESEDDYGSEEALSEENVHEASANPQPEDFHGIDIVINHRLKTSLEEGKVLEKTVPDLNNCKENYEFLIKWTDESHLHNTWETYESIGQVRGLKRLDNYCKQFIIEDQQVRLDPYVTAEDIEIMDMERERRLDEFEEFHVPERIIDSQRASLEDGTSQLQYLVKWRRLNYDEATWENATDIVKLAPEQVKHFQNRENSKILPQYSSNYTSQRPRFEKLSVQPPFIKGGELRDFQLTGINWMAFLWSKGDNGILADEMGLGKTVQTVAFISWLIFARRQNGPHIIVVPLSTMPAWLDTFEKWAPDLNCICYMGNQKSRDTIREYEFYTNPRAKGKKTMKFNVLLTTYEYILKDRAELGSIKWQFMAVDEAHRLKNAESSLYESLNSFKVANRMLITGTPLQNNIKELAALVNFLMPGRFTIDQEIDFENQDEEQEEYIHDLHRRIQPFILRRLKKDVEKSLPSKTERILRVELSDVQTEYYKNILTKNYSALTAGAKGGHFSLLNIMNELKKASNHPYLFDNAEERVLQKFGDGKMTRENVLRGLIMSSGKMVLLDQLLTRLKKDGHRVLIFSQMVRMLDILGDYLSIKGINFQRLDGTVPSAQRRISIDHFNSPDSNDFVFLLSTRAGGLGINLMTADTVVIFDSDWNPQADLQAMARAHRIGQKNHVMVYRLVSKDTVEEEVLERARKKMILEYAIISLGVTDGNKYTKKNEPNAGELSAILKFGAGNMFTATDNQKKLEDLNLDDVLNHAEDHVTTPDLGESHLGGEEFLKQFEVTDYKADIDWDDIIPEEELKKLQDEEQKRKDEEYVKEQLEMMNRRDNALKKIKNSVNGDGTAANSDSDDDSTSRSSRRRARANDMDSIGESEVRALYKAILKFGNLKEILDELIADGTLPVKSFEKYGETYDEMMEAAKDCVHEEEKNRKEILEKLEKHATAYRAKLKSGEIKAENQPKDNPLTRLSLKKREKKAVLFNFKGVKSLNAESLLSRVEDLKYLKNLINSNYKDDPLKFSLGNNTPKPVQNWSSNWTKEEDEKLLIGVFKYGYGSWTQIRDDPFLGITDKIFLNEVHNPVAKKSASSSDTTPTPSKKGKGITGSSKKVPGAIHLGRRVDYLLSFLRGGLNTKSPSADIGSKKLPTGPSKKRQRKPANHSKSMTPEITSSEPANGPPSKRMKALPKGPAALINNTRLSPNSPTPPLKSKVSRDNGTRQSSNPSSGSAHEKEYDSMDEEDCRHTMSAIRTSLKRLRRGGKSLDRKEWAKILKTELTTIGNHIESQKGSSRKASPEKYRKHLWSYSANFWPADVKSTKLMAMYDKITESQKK

Chain of Sialic acid-binding Ig-like lectin 9 (Homo sapiens) (Q9Y336 whole entry): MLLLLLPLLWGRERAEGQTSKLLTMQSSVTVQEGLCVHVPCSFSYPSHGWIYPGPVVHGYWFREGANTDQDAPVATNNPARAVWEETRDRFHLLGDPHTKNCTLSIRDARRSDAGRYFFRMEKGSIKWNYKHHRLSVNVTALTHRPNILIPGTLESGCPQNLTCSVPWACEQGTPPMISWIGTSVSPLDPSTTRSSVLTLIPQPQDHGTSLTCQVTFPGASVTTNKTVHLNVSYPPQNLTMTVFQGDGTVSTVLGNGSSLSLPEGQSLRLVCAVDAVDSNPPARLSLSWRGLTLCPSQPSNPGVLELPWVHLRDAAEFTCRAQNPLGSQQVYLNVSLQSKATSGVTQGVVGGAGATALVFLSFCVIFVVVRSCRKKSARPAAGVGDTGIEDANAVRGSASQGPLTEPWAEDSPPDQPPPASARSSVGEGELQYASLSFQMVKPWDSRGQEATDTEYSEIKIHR
Chain of Protein translocase subunit SecA (Escherichia coli (strain K12)) (P10408 whole entry): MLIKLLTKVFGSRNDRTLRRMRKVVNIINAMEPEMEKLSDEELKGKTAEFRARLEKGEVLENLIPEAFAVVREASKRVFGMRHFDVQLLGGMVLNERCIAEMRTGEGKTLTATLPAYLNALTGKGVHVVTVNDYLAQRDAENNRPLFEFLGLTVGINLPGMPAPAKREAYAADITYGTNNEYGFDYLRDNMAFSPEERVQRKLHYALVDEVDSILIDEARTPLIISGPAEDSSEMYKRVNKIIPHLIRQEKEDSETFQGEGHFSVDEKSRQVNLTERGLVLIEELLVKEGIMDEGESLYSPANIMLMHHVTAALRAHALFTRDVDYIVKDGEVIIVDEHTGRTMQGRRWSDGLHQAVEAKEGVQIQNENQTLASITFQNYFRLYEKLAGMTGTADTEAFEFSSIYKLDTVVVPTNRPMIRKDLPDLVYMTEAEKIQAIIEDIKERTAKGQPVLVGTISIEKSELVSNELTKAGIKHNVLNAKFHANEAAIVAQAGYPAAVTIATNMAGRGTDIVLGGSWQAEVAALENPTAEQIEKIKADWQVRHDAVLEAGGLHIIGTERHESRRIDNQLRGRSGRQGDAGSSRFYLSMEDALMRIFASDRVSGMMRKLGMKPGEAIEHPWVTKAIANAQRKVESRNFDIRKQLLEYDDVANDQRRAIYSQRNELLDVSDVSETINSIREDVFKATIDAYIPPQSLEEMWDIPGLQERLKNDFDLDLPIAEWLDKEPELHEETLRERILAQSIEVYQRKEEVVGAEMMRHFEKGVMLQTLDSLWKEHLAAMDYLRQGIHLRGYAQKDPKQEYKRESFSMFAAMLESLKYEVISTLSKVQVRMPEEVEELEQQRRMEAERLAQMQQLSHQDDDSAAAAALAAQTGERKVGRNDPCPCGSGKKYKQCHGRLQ

Compound	Percent Effect [1] [%]	Percent Effect [2] [%]	Percent Effect [3] [%]	Percent Effect [4] [%]	Percent Effect (Trypanosoma cruzi) [%]	Percent Effect [5] [%]	Percent Effect [6] [%]	Percent Effect (Homo sapiens) [%]	Percent Effect [7] [%]	Percent Effect [8] [%]	Percent Effect [9] [%]
CC(C)c1n[nH]c(C2CN(C(=O)c3cccc4cn[nH]c34)CCO2)n1 (configuration not stated)	-1.73	7.89	4.13	11.6	2.33	1.8	4.32	4.21	2.46	6.17	-0.736
Cc1nn(C)c(C)c1NC(=O)CN1CCc2c(nc(C(C)C)n2C)C1	-0.874	8.11	-7.75	18.4	7.34	12.9	7.93	22.8	5.82	14.6	-2.17
CC(C)OCCN1CCN(C(=O)c2cccc(CC#N)c2)CC1	-0.779	18.2	-4.35	-10.2	-8.99	4.27	11.2	18.6	4.85	9.76	-7.58
CC(C#N)CSc1ccccc1NCC(=O)NCc1ccccc1 (configuration not stated)	-3.57	-8.22	11.4	8.76	5.49	14.1	11.7	19.4	-2.15	-5	-1.42
COc1ccccc1OCC(=O)NCC(O)(c1ccccc1)C1CC1 (configuration not stated)	-4.08	13.7	-8.54	17	2.74	0.909	14	7.48	8.6	15	-5.98
Cc1nc(C)n(C2CCCN(C(=O)COCc3ccccc3)C2)n1 (configuration not stated)	-0.388	0	25.2	9.37	2.25	1.78	-4.22	4.38	3.88	12.2	-7.13
COCc1nc(CN2CCC3(CCCO3)CCC2=O)no1 (configuration not stated)	-7.29	5.33	-4.46	6.25	7.3	-2.6	12	10.4	6.01	3.7	-5.51
Cc1nc(N2CCN(C(=O)c3ccccc3)CC2)c2c(n1)c(C)nn2C	-0.87	12	3.25	0	-0.393	-12.8	12.9	25.6	6.35	10.3	-10.1
Cc1ccc2c(c1)C1(CC2)CCN(c2nncs2)CC1	-0.497	0	5.45	1.98	1.59	3.59	7.28	20.4	6.25	11.1	5.12
Cc1ccc(C(=O)CCC(=O)N2CCC(c3nncn3C)CC2)cc1	-8.28	15.6	-6.09	19.9	5.24	1.78	11.3	9.84	5.83	24.4	-1.85
CC(C)NC(=O)[C@@H]1C[C@H](N)CN1C(=O)c1cc2c([nH]c1=O)CCCC2	-2.48	6.94	-2.43	-9.13	-1.46	1.77	17.7	3.48	4.21	7.69	-3.08
CC(=O)N1CCCC1C(=O)NCCOc1cc(C)cc(C)c1 (configuration not stated)	-7.33	7.79	-4.76	10.6	3.37	-5.34	-7.43	-4.36	6.8	12.2	-4.02
O=C(Nc1cn[nH]c1)c1ccc(O)nc1	-0.619	13.2	4.46	12.7	2.82	-0.766	5.68	1.45	8.33	21.9	-8.54
Cn1c(CN2CCOC(c3nc(C(C)(C)C)n[nH]3)C2)nnc1C1CC1 (configuration not stated)	-7.68	-26	-4.74	-20.2	7.35	-8.63	4.93	-6.09	3.81	18.8	-22.6
Cc1cnc(CN(C)C2CCN(CCc3ccccn3)CC2)cn1	-1.96	13.5	-8.24	-5.72	5.48	-3.88	14.5	13.7	7.92	15.8	-6.34
CS(=O)(=O)N[C@@H]1CN(C(=O)c2ccccn2)[C@@H]2CCCO[C@@H]21	-5.18	5.41	4.88	2.32	-0.489	2.87	18.4	-7.84	4.32	7.69	-0.379
CN1[C@H](Cn2cncn2)C[C@@H]2CN(Cc3cccc(C#N)c3)CC[C@@H]21	-1.53	13.5	-0.719	-6.04	0	-2.5	15	-2.04	9.9	13.4	2.31
Cc1nnc2n1CCN(Cc1csc(CC(=O)N(C)C)n1)C2	-4.68	10.8	-6.55	9.69	-1.21	-2.03	3.77	9.18	5.94	13.4	0.846
COc1ccc(NC(=O)N2CCN(c3ncccn3)CC2)cn1	-0.45	8.22	2.23	-2.77	-3.53	3.64	7.63	11.7	4.3	10	-3.82
CCn1cc2c(n1)CN(Cc1ccoc1)CC2COCC1CC1 (configuration not stated)	-5.08	-10.8	-0.58	2.38	6.64	-1.67	7.69	-8.7	11.9	8.54	-4.61
CC(NC(=O)CCOc1ccccc1Cl)c1nnc2n1CCC2 (configuration not stated)	-2.36	10.8	-3.16	-0.604	6.51	-2	5.77	6.7	5.42	16.1	-6.83
COc1ccc(CN2C[C@H]3CC[C@](O)(c4ccc(C)cn4)[C@H]3C2)c(F)c1	-5	6.76	15.2	2.69	-2.77	-1.16	-1.56	13.7	5.38	6.49	-8.01
